# Assay outcomes as filed in PubChem BioAssay.
# An excerpt weighted towards active compounds, which were near 2.9% of everything screened.
# PAFAH1B3 inh: blocks human PAF acetylhydrolase 1B catalytic subunit 3; Q15102; actives 0.28% (n = 340,000); AID 492972; recombinant PAFAH1B3, FP-rhodamine probe, fluorescence polarization; inhibition, % at 3.39 µM;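 active means inhibition above the screen-wide average of all tested compounds plus 3 SD, cut at about 25% in these data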;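 further: 0% = enzyme with DMSO only and 100% = wells lacking PAFAH1B3 protein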
# pPAFAH inh: inhibitors of human plasma PAF acetylhydrolase (pPAFAH) | Q13093 | inhibition, % at 3.39 µM | recombinant pPAFAH, FP-rhodamine probe fluorescence polarization | AID 463082 | actives 1.5% (n = 330,000);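 active means inhibition above the mean inhibition across the screen plus 3 SD, cut at about 25% in these data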;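 further: inhibitors block binding of the rhodamine activity-based probe so polarization drops; 0% = enzyme with DMSO and 100% = wells lacking pPAFAH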
# LYPLA2 counter: LYPLA2 (human) inhibition in PME1 counter-screen; inhibition, % at 5.9 µM; recombinant LYPLA2, FP-Rh probe fluorescence polarization; O95372; actives 0.38% (n = 320,000);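 active means inhibition above the screen-wide mean plus 3 SD, limit set per campaign, cut at about 26% in these data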;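 further: 0% = LYPLA2 with DMSO and 100% = wells lacking LYPLA2 enzyme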
# Target sequence (O95372 whole entry, looked up): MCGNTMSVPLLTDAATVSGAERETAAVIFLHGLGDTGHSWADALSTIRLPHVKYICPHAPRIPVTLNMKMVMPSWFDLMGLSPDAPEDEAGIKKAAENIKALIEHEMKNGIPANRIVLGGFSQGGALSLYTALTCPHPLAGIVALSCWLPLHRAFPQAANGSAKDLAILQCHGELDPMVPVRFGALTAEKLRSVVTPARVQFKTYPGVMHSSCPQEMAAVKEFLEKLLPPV
# LYPLA1 counter: LYPLA1 (human) inhibition in PME1 counter-screen; O75608; recombinant LYPLA1, FP-Rh probe fluorescence polarization; inhibition, % at 5.9 µM; actives 0.16% (n = 320,000); AID 2174;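 active means inhibition above the mean of all tested compounds plus 3 SD, set per campaign, cut at about 14% in these data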;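 further: inhibitors block serine hydrolase probe labeling of LYPLA1 so polarization falls; 0% = enzyme with DMSO and 100% = wells lacking LYPLA1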
# PAFAH1B2 FP inh: inhibitors of human PAFAH1B2 | P68402 | recombinant PAFAH1B2, FP-rhodamine activity probe, fluorescence polarization | inhibition, % at 3.39 µM | actives 1.2% (n = 340,000) | AID 492953;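 active means inhibition above the mean of all tested compounds plus 3 SD, cut at about 24% in these data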;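 further: 0% = enzyme with DMSO and 100% = wells lacking PAFAH1B2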
# Target sequence (P68402 whole entry, looked up): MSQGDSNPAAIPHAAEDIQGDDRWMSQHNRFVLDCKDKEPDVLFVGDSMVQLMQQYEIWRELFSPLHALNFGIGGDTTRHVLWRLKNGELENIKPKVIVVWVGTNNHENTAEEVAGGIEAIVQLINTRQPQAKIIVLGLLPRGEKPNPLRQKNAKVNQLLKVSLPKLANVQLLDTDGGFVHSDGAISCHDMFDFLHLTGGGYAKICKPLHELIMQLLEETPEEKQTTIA
# PAFAH2 inh: inhibitors of human PAFAH2. Q99487. recombinant PAFAH2, FP-rhodamine activity probe, fluorescence polarization. inhibition, % at 3.39 µM. actives 0.99% (n = 340,000);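 active means inhibition above the mean over all tested compounds plus 3 SD, cut at about 30% in these data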;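 further: inhibitors block probe labeling of enzyme so polarization drops; 0% = enzyme with DMSO and 100% = wells lacking PAFAH2 protein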
# Numbers without * were called inactive; / = not tested or not shown.
SMILES,PAFAH1B3 inh,pPAFAH inh,LYPLA2 counter,LYPLA1 counter,PAFAH1B2 FP inh,PAFAH2 inh
O=S(=O)(c1ccc(SCc2ccccc2)nc1)N1CCCCC1,3.4,1.8,5.6,1.1,10.0,1.9
CCOc1ncccc1C(=O)OCC(=O)NC1CCCCC1,8.3,30.9*,/,/,2.9,79.4*
CC1(C(=O)NCc2ccc(F)cc2)Oc2ccccc2NC1=O (stereo unspecified),7.8,0.1,8.4,3.6,29.7*,-3.0
O=C1C=CC(=O)N1c1cccc(-c2ccccc2)c1,-3.1,26.9*,-13.7,-7.2,-6.0,-6.6
O=C1C(CCCNC(=S)NCc2ccccc2)NC(=S)N1Cc1ccccc1 (stereo unspecified),7.8,0.7,-0.9,-3.2,25.0*,2.4
CCOc1ccc(C(=O)/C=C/Nc2ccc(S(=O)(=O)Nc3onc(C)c3C)cc2)cc1,7.7,-7.4,8.4,3.5,5.8,-0.1
Cc1nc(S/C(=C\c2ccc(OCc3ccccc3Cl)cc2)C(=O)O)n[nH]1,7.1,19.0,4.2,-0.5,16.6,27.1
O=C(Nc1c2c(nn1-c1ccc(F)cc1)CS(=O)C2)c1ccc(S(=O)(=O)N2CCOCC2)cc1 (stereo unspecified),4.9,-3.9,6.7,2.4,25.6*,3.0
Cc1cc(C)n(-c2ccc(C(=O)OCC(=O)Nc3ccc(S(=O)(=O)N4CCOCC4)cc3)cc2)n1,5.0,7.0,-3.7,0.3,1.8,-7.4
C=CCn1c(-c2cccn(Cc3ccc(Cl)cc3)c2=O)n[nH]c1=S,4.4,4.3,2.1,-1.9,33.0*,-0.2
O=C(NCc1ccccc1)C1(c2cccc(F)c2)CCCC1,6.9,-4.5,-5.8,-5.0,26.2*,9.7
CN(CC(=O)NC(=O)NC1CCCCC1)CC(=O)Nc1ccc(Cl)cc1,1.8,4.5,3.0,-2.0,24.4*,1.0
C#CCOCCOCCOCCNc1nc(N2CCOCC2)nc(N2CCN(C(=O)CCCCCCCCCCNC(=O)[C@@H]([C@H](C)CC)n3cc(CCCCCN)nn3)CC2)n1,-0.3,0.4,8.7,-1.7,1.9,4.5
CCN(CC)S(=O)(=O)c1ccc(/C=C/C(=O)OCC(=O)Nc2ccc(C(N)=O)cc2)cc1,-9.8,-2.4,-17.8,-10.2,-3.9,-6.5
COc1cc2c(cc1NC(=O)C(C)NCc1ccccc1)oc1ccccc12 (stereo unspecified),5.9,26.1*,-8.6,-8.7,-0.5,-6.7
O=C(COC(=O)c1ccc(OC(F)(F)F)cc1)Nc1ncccn1,-0.8,24.8*,/,/,0.5,14.8
CCCCOC(=O)CCn1c(=S)oc2ccccc21,4.3,5.2,0.8,0.7,5.2,-0.5
OC1CC2CCC(C1)N2CCCN1c2ccccc2Sc2ccc(Cl)cc21 (stereo unspecified),9.1,/,/,/,7.8,-0.7
Cc1c(Cl)ccc2c1NC(=O)C21NC(CCC(N)=O)[C@H]2C(=O)N(c3ccc(Cl)cc3)C(=O)[C@H]21 (stereo partly specified),-3.8,24.9*,-3.1,-3.9,-1.6,10.3
O=C1CC(c2ccccc2Oc2cccc(Cl)c2)C(n2cncn2)C(=O)C1C1NCCc2ccccc21 (stereo unspecified),2.5,18.9,16.9,-2.0,5.2,7.4
Nc1c(Cl)cc(-c2[nH]c3cc(C(=O)NCCO)ccc3c(=O)c2O)cc1Cl,36.3*,19.2,-26.2,-20.7,26.0*,-27.1
O=C(COC(=O)/C=C/c1ccc(C(F)(F)F)cc1)NCCC1=CCCCC1,-6.5,7.0,3.9,0.5,1.4,7.4
CCCC(=O)Nc1nc(C)c(-c2csc(Nc3ccccc3C)n2)s1,0.6,10.5,-10.8,-10.7,-5.8,6.4
Cn1c(CNc2ccc(Cl)cc2)nnc1SCc1ccccc1,-5.5,3.8,-1.2,-0.5,11.6,-1.3
CC(C(=O)NC1CCCCC1)N(Cc1ccc(F)cc1)C(=O)c1snc(C(N)=O)c1N (stereo unspecified),8.0,1.8,-0.3,1.4,4.6,8.5
SMILES,PAFAH1B3 inh,pPAFAH inh,LYPLA2 counter,LYPLA1 counter,PAFAH1B2 FP inh,PAFAH2 inh
O=C(COC(=O)Cc1ccsc1)Nc1ccc(F)cc1Cl,4.1,28.7*,1.1,-1.4,-1.9,-3.6
COc1ccc(-c2nnc(C)c3nocc23)cc1,-0.4,24.6*,-12.8,-9.0,-2.1,0.0
CCN(C(=O)CSc1ncccc1C(=O)O)C1CCCCC1,6.4,-6.6,5.8,2.0,29.1*,-4.7
O=C(Cc1cccs1)NCc1ccccc1,2.0,-2.0,0.3,-4.4,-2.4,11.5
COc1cc(/C=C2\CCc3c2nc2ccccc2c3C(=O)O)cc(OC)c1OC,11.0,31.6*,2.8,-4.8,-1.4,17.7
CCN(CC)c1nc(Oc2ccc(C(=O)NN)cc2)nc(Oc2ccc(C(=O)NN)cc2)n1,-0.4,/,/,/,-1.5,-7.8
CCc1cc(/C(Cc2ccc3ccccc3n2)=N\O)c(O)cc1O,40.9*,20.2,16.5,8.2,23.9,17.3
Cc1ccc(CC(=O)OCC(=O)NC2CCCC(C)C2C)cc1C (stereo unspecified),10.1,29.3*,4.8,1.8,4.2,38.5*
O=C(Cn1nnc(-c2cc(C(F)(F)F)cc(C(F)(F)F)c2)n1)NNC(=S)Nc1ccc(Cl)cc1,10.9,27.2*,13.2,0.9,9.7,2.8
O=C1N/C(=N/O)S/C1=C/c1cccc([N+](=O)[O-])c1,5.5,1.1,-8.6,-2.6,4.7,10.5
O=C(COC(=O)c1cc(Cl)ccc1[N+](=O)[O-])Nc1cccc2ccccc12,9.6,9.6,9.8,1.4,-0.3,22.5
CC12C=CC(=O)C=C1CCC1C3CCC(O)(C(=O)CO)C3(C)CC3OC312 (stereo unspecified),11.9,0.9,1.1,-1.9,2.8,0.3
O=C(O)c1cc(-c2ccccc2Cl)n(-c2ccccc2)n1,6.1,4.0,7.6,1.7,29.0*,-7.5
O=C(Nc1nc(-c2nc3ccccc3s2)cs1)C1COc2ccccc2O1 (stereo unspecified),7.1,-0.5,-19.5,-3.6,-3.1,-9.0
O=C(Nn1nnnc1Nc1ccccc1)C12CC3CC(CC(C3)C1)C2,3.4,5.0,-3.4,-0.7,26.7*,4.4
CC1CN(C(=O)CCS(=O)(=O)c2ccccc2)CC(C)O1 (stereo unspecified),6.3,-4.6,2.6,-2.3,1.5,3.3
CCCn1nc2cc(C(=O)NCCCCc3ccccc3)ccc2c1OCC,8.3,3.2,0.7,0.1,-2.9,6.0
Cc1ccc(SCC(=O)OCn2nnc3ccccc3c2=O)cc1C,5.9,29.8*,0.1,-3.0,6.3,-8.1
CC(C)c1ccc(C(=O)COC(=O)C(O)c2ccccc2)cc1 (stereo unspecified),7.3,29.4*,/,/,12.9,9.2
NC(=O)NC(=O)COC(=O)c1sc2ccccc2c1Cl,-16.7,-2.3,-88.5,-31.5,-36.0,-49.4
O=C(NCCCNc1ccc(C(F)(F)F)cc1[N+](=O)[O-])c1cc(F)c(F)cc1Cl,-1.7,4.0,7.5,1.0,0.1,6.4
CC1CCCN(C(=O)CSc2ncccn2)C1 (stereo unspecified),1.2,-0.7,-2.6,0.5,1.6,-4.6
Cc1cc(C)n(CCNc2nc3nonc3nc2N2CCCCC2)n1,0.1,28.2*,-7.0,1.4,5.4,-1.1
